The structures appear in SMILES notation.

Assay [1] concerns the target Sphingosine kinase 1 (Homo sapiens) (UniProt Q9NYA1). Conditions: at 1 µM.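 Also: mean SPHK1 inhibition value reported from the GSK PKIS kinase panel screen.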
Assay [2] addresses T1, Sphingosine kinase 2 (Homo sapiens) (UniProt Q9NRA0).
T1 sequence (whole entry): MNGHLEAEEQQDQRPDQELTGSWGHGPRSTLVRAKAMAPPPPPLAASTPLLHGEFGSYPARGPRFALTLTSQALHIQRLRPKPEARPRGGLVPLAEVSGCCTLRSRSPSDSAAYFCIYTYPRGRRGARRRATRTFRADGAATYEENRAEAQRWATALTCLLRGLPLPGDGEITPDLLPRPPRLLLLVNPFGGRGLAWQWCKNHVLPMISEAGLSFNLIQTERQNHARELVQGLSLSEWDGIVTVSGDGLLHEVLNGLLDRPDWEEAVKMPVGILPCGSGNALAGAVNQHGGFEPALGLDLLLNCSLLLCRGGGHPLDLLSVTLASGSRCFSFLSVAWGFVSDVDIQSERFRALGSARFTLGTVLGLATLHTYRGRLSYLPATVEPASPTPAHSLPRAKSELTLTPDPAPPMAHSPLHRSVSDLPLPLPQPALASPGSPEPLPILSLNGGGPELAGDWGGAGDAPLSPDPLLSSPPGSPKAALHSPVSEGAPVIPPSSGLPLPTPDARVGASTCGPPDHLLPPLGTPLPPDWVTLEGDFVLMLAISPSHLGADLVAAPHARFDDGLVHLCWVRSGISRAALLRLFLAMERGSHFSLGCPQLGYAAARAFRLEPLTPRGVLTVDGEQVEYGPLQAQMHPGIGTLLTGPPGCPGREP
As to conditions: at 0.1 µM.

The target in assay [3] is T1, Sphingosine kinase 2 (Homo sapiens). Conditions: at 1 µM.
For assay [4], the target named is Casein kinase II subunit alpha (Homo sapiens) (UniProt P68400). As to conditions: at 0.1 µM.
Casein kinase II subunit alpha (Homo sapiens), sequence (P68400 whole entry, looked up): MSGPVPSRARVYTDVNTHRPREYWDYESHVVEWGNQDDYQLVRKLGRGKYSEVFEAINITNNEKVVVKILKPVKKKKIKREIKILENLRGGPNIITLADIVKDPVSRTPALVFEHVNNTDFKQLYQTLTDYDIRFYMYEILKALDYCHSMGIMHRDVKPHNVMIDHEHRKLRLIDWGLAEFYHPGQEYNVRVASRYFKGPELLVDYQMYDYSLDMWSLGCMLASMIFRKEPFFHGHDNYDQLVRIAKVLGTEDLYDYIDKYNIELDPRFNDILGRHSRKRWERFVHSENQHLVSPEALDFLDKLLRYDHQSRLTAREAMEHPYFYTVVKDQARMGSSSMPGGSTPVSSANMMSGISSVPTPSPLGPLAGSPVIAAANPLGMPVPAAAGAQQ
Assay [5] has the same target. As to conditions: at 1 µM.
The target in assay [6] is T2, Inhibitor of nuclear factor kappa-B kinase subunit alpha (Homo sapiens) (UniProt O15111).
T2 sequence (whole entry): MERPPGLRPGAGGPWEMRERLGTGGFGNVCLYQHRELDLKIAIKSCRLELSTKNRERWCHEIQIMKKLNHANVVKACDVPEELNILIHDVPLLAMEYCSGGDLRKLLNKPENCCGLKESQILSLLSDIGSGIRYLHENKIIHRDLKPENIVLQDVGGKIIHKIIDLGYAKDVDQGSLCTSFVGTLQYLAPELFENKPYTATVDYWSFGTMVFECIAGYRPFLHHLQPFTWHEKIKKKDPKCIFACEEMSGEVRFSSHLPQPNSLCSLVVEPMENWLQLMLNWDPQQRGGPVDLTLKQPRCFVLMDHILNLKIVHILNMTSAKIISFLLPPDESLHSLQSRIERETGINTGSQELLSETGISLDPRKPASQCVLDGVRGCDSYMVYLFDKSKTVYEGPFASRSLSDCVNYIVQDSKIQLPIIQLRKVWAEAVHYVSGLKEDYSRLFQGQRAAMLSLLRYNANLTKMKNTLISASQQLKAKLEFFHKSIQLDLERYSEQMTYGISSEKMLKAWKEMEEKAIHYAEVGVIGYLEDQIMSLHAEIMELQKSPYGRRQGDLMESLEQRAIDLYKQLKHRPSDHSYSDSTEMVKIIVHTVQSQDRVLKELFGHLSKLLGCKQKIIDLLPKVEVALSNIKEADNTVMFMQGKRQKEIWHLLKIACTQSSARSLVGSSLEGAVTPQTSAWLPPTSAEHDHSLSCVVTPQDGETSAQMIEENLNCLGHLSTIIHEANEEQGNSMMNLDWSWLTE
As to conditions: at 0.1 µM.

In assay [7] the target is T2, Inhibitor of nuclear factor kappa-B kinase subunit alpha (Homo sapiens). As to conditions: at 1 µM.
In assay [8] the target is T3, Inhibitor of nuclear factor kappa-B kinase subunit beta (Homo sapiens) (UniProt O14920).
T3 sequence (whole entry): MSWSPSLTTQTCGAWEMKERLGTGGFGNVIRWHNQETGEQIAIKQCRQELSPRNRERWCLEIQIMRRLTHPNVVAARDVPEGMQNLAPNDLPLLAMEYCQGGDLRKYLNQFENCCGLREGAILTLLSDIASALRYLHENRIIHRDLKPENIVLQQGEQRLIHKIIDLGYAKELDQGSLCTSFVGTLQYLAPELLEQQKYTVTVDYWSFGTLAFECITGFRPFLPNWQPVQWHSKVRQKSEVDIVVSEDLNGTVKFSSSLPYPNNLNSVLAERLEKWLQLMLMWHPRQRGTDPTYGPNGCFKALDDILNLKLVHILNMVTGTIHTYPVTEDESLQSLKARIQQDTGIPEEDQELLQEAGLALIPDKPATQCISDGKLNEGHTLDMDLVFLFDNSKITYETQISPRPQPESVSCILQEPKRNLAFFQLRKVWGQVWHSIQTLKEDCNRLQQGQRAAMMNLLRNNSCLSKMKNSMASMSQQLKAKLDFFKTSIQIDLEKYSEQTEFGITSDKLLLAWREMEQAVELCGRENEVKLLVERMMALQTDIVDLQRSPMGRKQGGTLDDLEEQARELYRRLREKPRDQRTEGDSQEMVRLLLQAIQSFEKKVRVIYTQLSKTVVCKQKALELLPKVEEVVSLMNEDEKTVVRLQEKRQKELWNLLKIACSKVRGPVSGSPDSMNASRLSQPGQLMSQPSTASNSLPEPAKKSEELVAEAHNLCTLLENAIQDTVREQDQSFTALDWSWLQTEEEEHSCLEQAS
Conditions: at 0.1 µM.

For assay [9], the target named is T3, Inhibitor of nuclear factor kappa-B kinase subunit beta (Homo sapiens). As to conditions: at 1 µM.
In assay [10] the target is T4, Inhibitor of nuclear factor kappa-B kinase subunit epsilon (Homo sapiens) (UniProt Q14164).
T4 sequence (whole entry): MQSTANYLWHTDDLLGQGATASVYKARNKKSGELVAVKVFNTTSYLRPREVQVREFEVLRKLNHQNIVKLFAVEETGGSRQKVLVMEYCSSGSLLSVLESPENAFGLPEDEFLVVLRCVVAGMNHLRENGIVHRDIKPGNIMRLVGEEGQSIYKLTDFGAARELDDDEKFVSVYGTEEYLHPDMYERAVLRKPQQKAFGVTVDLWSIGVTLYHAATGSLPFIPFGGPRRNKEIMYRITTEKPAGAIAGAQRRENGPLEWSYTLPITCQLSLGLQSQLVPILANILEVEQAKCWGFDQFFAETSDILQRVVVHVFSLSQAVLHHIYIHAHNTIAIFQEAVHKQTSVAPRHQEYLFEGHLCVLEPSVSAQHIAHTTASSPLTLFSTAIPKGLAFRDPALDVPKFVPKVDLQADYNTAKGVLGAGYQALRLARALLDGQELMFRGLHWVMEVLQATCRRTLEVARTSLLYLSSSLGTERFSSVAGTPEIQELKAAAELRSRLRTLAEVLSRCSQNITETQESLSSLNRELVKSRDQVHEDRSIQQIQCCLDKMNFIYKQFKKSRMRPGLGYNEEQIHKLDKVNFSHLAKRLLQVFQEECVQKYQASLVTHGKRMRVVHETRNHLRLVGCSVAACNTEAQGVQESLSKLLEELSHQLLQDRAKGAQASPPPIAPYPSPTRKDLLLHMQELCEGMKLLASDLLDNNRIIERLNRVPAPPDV
As to conditions: at 0.1 µM.

The target in assay [11] is T4, Inhibitor of nuclear factor kappa-B kinase subunit epsilon (Homo sapiens). As to conditions: at 1 µM.
The target of assay [12] is T5, Serine/threonine-protein kinase Nek1 (Homo sapiens) (UniProt Q96PY6).
T5 sequence (whole entry): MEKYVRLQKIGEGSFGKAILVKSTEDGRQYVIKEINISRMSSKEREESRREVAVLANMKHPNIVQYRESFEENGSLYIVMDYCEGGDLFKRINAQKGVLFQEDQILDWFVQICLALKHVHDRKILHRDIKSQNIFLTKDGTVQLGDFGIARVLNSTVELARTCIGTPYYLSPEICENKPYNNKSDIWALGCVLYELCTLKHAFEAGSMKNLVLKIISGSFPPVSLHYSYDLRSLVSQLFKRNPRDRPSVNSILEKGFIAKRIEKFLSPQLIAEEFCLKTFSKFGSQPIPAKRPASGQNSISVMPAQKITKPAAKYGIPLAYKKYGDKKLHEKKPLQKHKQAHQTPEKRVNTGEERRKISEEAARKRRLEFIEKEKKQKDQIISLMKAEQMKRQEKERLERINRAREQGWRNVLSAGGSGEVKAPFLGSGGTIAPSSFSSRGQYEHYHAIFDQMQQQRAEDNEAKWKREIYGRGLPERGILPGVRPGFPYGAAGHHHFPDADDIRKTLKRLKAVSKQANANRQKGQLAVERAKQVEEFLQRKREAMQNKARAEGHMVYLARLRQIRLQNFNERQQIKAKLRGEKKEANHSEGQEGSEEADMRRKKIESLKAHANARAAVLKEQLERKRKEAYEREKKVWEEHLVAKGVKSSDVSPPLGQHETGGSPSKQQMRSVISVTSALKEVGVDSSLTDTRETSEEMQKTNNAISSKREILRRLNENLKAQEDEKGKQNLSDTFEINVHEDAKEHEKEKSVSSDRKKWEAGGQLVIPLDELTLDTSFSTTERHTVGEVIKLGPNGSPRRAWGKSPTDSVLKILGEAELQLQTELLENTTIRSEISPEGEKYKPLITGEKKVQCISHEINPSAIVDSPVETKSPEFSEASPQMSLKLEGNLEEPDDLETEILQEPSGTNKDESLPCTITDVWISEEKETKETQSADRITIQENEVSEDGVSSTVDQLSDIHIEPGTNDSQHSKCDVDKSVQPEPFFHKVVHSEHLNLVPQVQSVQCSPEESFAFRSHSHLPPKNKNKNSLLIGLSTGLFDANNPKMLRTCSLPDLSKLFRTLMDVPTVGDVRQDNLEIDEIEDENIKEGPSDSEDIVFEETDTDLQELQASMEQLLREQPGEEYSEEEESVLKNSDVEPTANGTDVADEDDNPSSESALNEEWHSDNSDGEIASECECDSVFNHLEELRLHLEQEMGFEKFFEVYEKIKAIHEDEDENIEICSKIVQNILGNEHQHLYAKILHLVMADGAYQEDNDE
Conditions: at 0.1 µM.

The target of assay [13] is T5, Serine/threonine-protein kinase Nek1 (Homo sapiens). Conditions: at 1 µM.
For assay [14], the target named is T6, Serine/threonine-protein kinase Nek2 (Homo sapiens) (UniProt P51955).
T6 sequence (whole entry): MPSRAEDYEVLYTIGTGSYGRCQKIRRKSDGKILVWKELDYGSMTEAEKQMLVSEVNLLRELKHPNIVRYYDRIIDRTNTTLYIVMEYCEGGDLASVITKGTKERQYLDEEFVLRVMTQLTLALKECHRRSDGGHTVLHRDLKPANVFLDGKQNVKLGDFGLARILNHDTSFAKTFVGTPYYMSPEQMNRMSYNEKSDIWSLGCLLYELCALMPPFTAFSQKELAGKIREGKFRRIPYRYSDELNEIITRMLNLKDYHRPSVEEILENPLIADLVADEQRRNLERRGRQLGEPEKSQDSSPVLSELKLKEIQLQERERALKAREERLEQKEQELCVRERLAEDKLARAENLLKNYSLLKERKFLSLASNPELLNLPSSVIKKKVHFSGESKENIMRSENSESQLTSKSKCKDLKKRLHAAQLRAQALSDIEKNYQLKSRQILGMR
As to conditions: at 0.1 µM.

The target of assay [15] is T6, Serine/threonine-protein kinase Nek2 (Homo sapiens). As to conditions: at 1 µM.
Assay [16] has as its target Serine/threonine-protein kinase Nek6 (Homo sapiens) (UniProt Q9HC98). As to conditions: at 0.1 µM.
For assay [17] the target is unchanged. As to conditions: at 1 µM.
The target of assay [18] is Serine/threonine-protein kinase Nek7 (Homo sapiens) (UniProt Q8TDX7). As to conditions: at 0.1 µM.
Serine/threonine-protein kinase Nek7 (Homo sapiens), sequence (Q8TDX7 whole entry, looked up): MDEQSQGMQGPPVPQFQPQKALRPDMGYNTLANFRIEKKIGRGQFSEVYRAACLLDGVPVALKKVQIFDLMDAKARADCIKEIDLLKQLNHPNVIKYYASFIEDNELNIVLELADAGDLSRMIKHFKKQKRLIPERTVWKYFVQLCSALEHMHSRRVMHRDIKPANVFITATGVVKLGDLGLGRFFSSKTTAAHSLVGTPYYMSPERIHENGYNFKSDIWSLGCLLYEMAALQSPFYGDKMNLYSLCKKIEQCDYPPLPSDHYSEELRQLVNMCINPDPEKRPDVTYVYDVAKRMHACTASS
For assay [19] the target is unchanged. As to conditions: at 1 µM.
For assay [20], the target named is T7, Serine/threonine-protein kinase Nek9 (Homo sapiens) (UniProt Q8TD19).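 Also: reported value is the mean percent inhibition of NEK9.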
T7 sequence (whole entry): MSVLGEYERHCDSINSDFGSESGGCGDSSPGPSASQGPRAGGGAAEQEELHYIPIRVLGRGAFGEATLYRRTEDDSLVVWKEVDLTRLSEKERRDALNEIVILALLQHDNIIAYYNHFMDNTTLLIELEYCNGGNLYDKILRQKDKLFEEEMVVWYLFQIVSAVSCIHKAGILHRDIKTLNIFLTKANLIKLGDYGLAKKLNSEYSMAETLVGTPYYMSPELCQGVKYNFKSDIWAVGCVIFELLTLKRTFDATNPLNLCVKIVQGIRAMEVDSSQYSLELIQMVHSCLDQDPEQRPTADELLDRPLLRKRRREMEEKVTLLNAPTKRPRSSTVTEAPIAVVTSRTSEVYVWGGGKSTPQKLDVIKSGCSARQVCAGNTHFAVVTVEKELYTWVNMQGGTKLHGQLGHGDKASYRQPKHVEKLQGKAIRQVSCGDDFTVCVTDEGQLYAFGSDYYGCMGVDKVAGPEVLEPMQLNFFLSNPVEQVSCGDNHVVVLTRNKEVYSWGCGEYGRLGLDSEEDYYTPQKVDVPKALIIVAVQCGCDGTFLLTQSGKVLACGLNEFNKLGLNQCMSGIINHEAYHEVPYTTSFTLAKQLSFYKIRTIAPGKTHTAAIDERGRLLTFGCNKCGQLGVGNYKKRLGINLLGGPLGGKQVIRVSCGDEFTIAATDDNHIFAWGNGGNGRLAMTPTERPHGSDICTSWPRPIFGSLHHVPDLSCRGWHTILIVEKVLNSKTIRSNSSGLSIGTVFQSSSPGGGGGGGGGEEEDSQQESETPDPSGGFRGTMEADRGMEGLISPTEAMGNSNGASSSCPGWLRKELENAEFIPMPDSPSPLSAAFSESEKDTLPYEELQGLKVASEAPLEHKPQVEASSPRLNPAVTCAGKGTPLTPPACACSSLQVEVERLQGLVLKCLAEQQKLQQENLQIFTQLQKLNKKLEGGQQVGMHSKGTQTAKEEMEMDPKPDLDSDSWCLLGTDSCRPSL
Conditions: at 0.1 µM.

Serine/threonine-protein kinase Nek6 (Homo sapiens), sequence (Q9HC98 whole entry): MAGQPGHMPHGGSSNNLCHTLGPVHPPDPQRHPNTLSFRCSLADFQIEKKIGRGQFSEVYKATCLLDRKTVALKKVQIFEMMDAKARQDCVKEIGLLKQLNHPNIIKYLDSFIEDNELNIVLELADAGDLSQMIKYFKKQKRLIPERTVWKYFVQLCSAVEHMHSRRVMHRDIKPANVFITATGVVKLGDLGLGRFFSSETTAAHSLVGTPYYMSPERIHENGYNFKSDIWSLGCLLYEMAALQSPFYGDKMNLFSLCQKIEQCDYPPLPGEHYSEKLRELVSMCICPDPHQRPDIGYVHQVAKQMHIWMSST
Sphingosine kinase 1 (Homo sapiens), sequence (Q9NYA1 whole entry): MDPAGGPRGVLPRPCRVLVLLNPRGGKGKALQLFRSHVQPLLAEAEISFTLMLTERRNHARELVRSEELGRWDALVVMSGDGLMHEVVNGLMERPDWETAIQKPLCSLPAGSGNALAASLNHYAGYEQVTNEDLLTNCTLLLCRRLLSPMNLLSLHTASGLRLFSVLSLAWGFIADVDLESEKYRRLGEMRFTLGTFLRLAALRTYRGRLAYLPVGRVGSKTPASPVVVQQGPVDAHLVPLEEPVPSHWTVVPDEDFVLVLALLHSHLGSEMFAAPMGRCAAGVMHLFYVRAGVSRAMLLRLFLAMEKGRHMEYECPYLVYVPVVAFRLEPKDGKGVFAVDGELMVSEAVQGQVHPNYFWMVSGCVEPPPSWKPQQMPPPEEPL

For `Cc1ccc(-c2cc3c(NC(=O)C4CC4)ncnc3o2)cc1`, the inhibition was -8.41% in assay [1]; -0.23% in assay [2]; -0.24% in assay [3]; 2.02% in assay [4]; 10.8% in [5]; 4.84% in assay [6]. Further, the inhibition in assay [7] worked out at 1.2%; in assay [8] it was 2.98%; in assay [9], 4.2%; in assay [10], 4.06%; in assay [11], 6.07%; in assay [12], 1.85%. In addition, the inhibition in assay [13] was 3.91%; in assay [14] it was 4.58%; in [15], 4.89%; in [16] it was 3.4%; in assay [17] it was 0.29%; in [18], 3.17%. For the same compound, the inhibition is 3.35% in assay [19] and 3.07% in assay [20].

These data come from ChEMBL document CHEMBL1961873, “Compounds: GSK PKIS; Assays: Nanosyn kinase panel” (2012).
